Calls of active or inactive are those of the source.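 The calls were made as follows, unless noted: active = inhibition at or above 50% at 10 µM; inactive = inhibition below 50%.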
What was measured:
[1] = inhibitors of TNFa-induced NFkB p65 translocation, primary screen, imaging, HUVEC, MLSMR starter and 10KST1 sets (AID 438;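 active = inhibition above 20% together with a positive visual image hit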;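 also: compound added about 3h40 before a 20 min TNFalpha stimulation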;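 as to inhibition: signal is the nuclear over cytoplasmic p65 intensity ratio per well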); settings: HUVEC TNFa-induced p65 nuclear translocation; cell count: measured here: nuclei count (cytotoxicity indicator), at 2.08 µM; inhibition: at 2 µM, stronger effect = higher value, 0% TNFa-plus-vehicle, 100% no-TNFa wells
[2] = inhibitors of mutant huntingtin aggregation, primary screen, imaging, exon1htt(103Q)mCFP cells, high-content imaging (AID 483;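 active = visual image review flags a hit and inhibition of aggregation exceeds 20%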;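 also: compound exposure lasted 3 days before fixation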;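 as to nuclei count: percent of the per-plate median nuclei count of sample wells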); settings: exon1htt(103Q)mCFP cell line, aggregate imaging, at 2 µM; inhibition of aggregation: stronger effect = higher value; nuclei count: measured here: cell count, toxicity
[3] = inhibitors of E-selectin induction by TNFa, primary screen, imaging, HUVEC, immunofluorescence, MLSMR starter and 10KST1 sets (AID 487;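 active = visually confirmed hit in the image check and inhibition above 20%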;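 as to inhibition: signal is fraction of cell area covered by stained E-selectin grains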;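 as to nuclei count: 100% = median nuclei count of all wells on the same plate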); settings: HUVEC TNFalpha-induced E-selectin immunofluorescence imaging, at 2 µM; inhibition: stronger effect = higher value; nuclei count: measured here: cell number, toxicity
[4] = molecular target: Voltage-gated potassium channel subunit beta-2 (Rattus norvegicus) (UniProt P62483); assay: KvBeta enzyme negative modulators, primary screen, biochemical, NADPH fluorescence (AID 622;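 active = fluorescence slope higher than the sample average by over 3 SD, cut at about -0.22 in these data, passing the limit was not always enough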;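 also: slope of raw intensity against log time taken from 70 to 1610 s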); settings: recombinant KvBeta, 4-cyanobenzaldehyde reduction, at 10 µM, stronger effect = higher value
Voltage-gated potassium channel subunit beta-2 (Rattus norvegicus), sequence (P62483 whole entry, looked up): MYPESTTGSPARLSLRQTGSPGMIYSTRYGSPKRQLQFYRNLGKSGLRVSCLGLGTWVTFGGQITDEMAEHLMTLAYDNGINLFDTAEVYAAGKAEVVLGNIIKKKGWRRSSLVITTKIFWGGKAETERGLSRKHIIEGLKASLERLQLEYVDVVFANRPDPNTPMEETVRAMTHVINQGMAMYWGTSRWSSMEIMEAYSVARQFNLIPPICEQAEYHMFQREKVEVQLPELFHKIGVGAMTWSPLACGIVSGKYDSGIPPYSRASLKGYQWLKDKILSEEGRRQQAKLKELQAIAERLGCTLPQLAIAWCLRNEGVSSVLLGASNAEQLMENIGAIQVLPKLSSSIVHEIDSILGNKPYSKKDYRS

[5] = molecular target: Voltage-gated potassium channel subunit beta-2 (Rattus norvegicus) (UniProt P62483); assay: KvBeta positive modulators, primary screen, biochemical, NADPH fluorescence (AID 623;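 active = NADPH fluorescence slope more negative than the mean of all samples by about 3 SD, 99.7% confidence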;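 also: fluorescence intensity change per second fitted from 20 to 320 s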); settings: Recombinant KvBeta, NADPH fluorescence decrease slope, 10 min; at 10 µM; stronger effect = lower value
[6] = molecular target: Alpha-2C adrenergic receptor (Homo sapiens) (UniProt P18825); assay: modulators of alpha2C/GIRK thallium flux, primary screen, cell-based, HEK293 alpha2C/GIRK1/2 (AID 624;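 active = fluorescence slope after compound addition differing from the mean of all screened samples at 99.7% confidence, in either direction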;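 also: slope of fluorescence ratio to pre-addition baseline per second over 15 to 24 s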); settings: thallium flux BTC fluorescence, at 10 µM, actives lie on both sides
Alpha-2C adrenergic receptor (Homo sapiens), sequence (P18825 whole entry, looked up): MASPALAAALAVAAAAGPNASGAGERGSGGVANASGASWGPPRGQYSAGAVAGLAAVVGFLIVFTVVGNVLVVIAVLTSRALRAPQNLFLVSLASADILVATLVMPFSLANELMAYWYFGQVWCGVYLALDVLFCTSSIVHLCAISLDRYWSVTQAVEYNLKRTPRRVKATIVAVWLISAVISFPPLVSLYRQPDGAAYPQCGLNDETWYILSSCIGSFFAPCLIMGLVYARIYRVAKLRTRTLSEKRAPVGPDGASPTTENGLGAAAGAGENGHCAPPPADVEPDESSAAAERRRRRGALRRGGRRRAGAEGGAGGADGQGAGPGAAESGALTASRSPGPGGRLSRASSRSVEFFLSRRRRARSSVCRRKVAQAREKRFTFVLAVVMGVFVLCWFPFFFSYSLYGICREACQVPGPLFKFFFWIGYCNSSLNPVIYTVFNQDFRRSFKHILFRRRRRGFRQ

[7] = inhibitors of Sendai virus-induced IRF3 signaling, primary screen, TLR/RLR signaling modifier project, cell-based, Sendai virus stimulus, luciferase, 10K MLSCN set (AID 602276); settings: HEK293 RL24 IRF3 luciferase reporter, at 10 µM, stronger effect = higher value;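 also: firefly luciferase from ISG56 promoter only with Renilla not read in this screen; 0% = Sendai virus plus DMSO and 100% = medium plus DMSO without virus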
[8] = inhibitors of poly I:C-induced TLR3 signaling, primary screen, cell-based, poly I:C stimulus, luciferase, 10K MLSCN set (AID 602277;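 active = inhibition of the reporter signal at or above 50%; inactive = inhibition below 50%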); settings: HEK293-TLR3 RL24 IRF3 luciferase reporter, at 10 µM, stronger effect = higher value

Row | SMILES | cell count [1] | inhibition [1] | inhibition of aggregation [2] | nuclei count [2] | inhibition [3] | nuclei count [3] | fluorescence slope [4] | NADPH fluorescence slope [5] | slope [6] | inhibition [7] | inhibition [8]
1 | Cc1cc2cc(CN(CC3CCCO3)C(=O)c3cnccn3)c(=O)[nH]c2cc1C (centres undefined) | 330 | 5.3% (inactive) | -0.3% (inactive) | 107% | -22.4% (inactive) | 125% | -0.592 (inactive) | -5.9e-05 (inactive) | 0.00376 (inactive) | -3.76% (inactive) | -3.05% (inactive)
2 | Cc1onc(-c2ccccc2Cl)c1C(=O)N1CCc2ccccc21 | 398 | -1.3% (inactive) | -6.4% (inactive) | 104% | -43.1% (inactive) | 110% | -0.405 (inactive) | 9.6e-06 (inactive) | 0.00452 (inactive) | 10.6% (inactive) | 34.8% (inactive)
3 | CCOC(=O)c1ccccc1NC(=O)CSc1nnc(COc2ccccc2C)n1C | 667 | 14.9% (inactive) | 11.9% (inactive) | 97.3% | 45.4% (inactive) | 100% | -0.346 (inactive) | -4.2e-05 (inactive) | 0.00577 (inactive) | 16.9% (inactive) | 22.9% (inactive)
4 | FC(F)(F)c1cc(-c2ccco2)nc(N2CCOCC2)n1 | 645 | -8.5% (inactive) | -15% (inactive) | 89% | -83.2% (inactive) | 118% | -0.586 (inactive) | -1.4e-05 (inactive) | 0.00435 (inactive) | 16.2% (inactive) | 15.5% (inactive)
5 | CCOCC(=O)Nc1c(C(=O)Nc2ccc(OC)cc2OC)oc2ccccc12 | 543 | -4.1% (inactive) | 19.2% (inactive) | 93.9% | 52.4% (inactive) | 57.7% | -0.19 (inactive) | -9.5e-06 (inactive) | 0.00574 (inactive) | -20.7% (inactive) | -15.2% (inactive)
6 | COC(=O)c1sccc1NC(=O)c1csc(C)c1 | 406 | -5.4% (inactive) | 0.6% (inactive) | 88% | -42.1% (inactive) | 123% | -0.384 (inactive) | -0.000107 (inactive) | 0.00657 (inactive) | 18.7% (inactive) | 36.8% (inactive)
7 | Cc1ccnc(NC(=O)CCC(=O)N(CC(=O)NC(C)(C)C)C2CCCC2)c1 | 603 | 1.7% (inactive) | -6.2% (inactive) | 113% | -105% (inactive) | 89.5% | -0.638 (inactive) | -1.4e-05 (inactive) | 0.00587 (inactive) | 9.05% (inactive) | 9.79% (inactive)
8 | CCOC(=O)c1nc2sc3c(c2c(=O)[nH]1)CCCC3 | 763 | -1.6% (inactive) | -9.6% (inactive) | 84.3% | 2.7% (inactive) | 102% | -0.0445 (active) | -1.1e-05 (inactive) | 0.0045 (inactive) | 13.1% (inactive) | 11.2% (inactive)
9 | COc1ccc(S(=O)(=O)N(CC(=O)N2CCN(c3ccccc3OC)CC2)c2ccccc2)cc1 | 291 | 5.2% (inactive) | -12.6% (inactive) | 104% | 20% (inactive) | 111% | -0.474 (inactive) | -4.9e-05 (inactive) | 0.00648 (inactive) | 8.76% (inactive) | 13.4% (inactive)
10 | CCn1c(C)nc2cc(C(=O)OCCC(F)(F)F)ccc21 | 531 | -9% (inactive) | -1.8% (inactive) | 106% | 6.2% (inactive) | 92.5% | -0.263 (inactive) | -2.2e-05 (inactive) | 0.00759 (inactive) | -16.4% (inactive) | -104% (inactive)
11 | CCOC(=O)c1csc(NC(=O)C2CCCCC2)n1 | 706 | -18.4% (inactive) | -10% (inactive) | 90.2% | -4.9% (inactive) | 94.6% | -0.419 (inactive) | -0.000101 (inactive) | 0.00464 (inactive) | -47.3% (inactive) | -124% (inactive)
12 | CC1(C)CC(=O)C2=C(C1)OC(N)=C(C#N)C2C1CC=CCC1 (centres undefined) | 569 | 2.4% (inactive) | 1.3% (inactive) | 119% | -52% (inactive) | 89.2% | -0.556 (inactive) | -1.7e-05 (inactive) | 0.00554 (inactive) | 16% (inactive) | 22.1% (inactive)
13 | COc1ccccc1N(CN1CCCC1=O)C(=O)c1c(F)cccc1Cl | 370 | -0.3% (inactive) | 9.3% (inactive) | 84.8% | -15.4% (inactive) | 91.8% | -0.477 (inactive) | -3.8e-05 (inactive) | 0.0058 (inactive) | 12.3% (inactive) | 4.03% (inactive)
14 | Cc1ccc(N(C(C)C(=O)Nc2ccc(S(=O)(=O)N3CCOCC3)cc2)S(C)(=O)=O)cc1 (centres undefined) | 522 | -7.3% (inactive) | 23.8% (inactive) | 68.3% | -0.3% (inactive) | 92.3% | -0.518 (inactive) | -1.3e-05 (inactive) | 0.00486 (inactive) | 5.72% (inactive) | 10.8% (inactive)
15 | COc1ccc(C(CNC(=O)c2cc(C)oc2C)N2CCOCC2)cc1 (centres undefined) | 711 | -0.8% (inactive) | -5.3% (inactive) | 103% | -140% (inactive) | 145% | -0.609 (inactive) | -9.2e-06 (inactive) | 0.00615 (inactive) | 11.1% (inactive) | 15.8% (inactive)
16 | COc1ccccc1N(CC(=O)Nc1cccnc1)S(C)(=O)=O | 623 | 9.2% (inactive) | 20.5% (inactive) | 92.6% | 58.2% (inactive) | 34.6% | -0.408 (inactive) | -6.4e-05 (inactive) | 0.00671 (inactive) | 7.85% (inactive) | 17.6% (inactive)
17 | CCOc1cc(C2NC(=O)NC(O)(C(F)(F)F)C2C(=O)c2ccccc2)ccc1OC (centres undefined) | 383 | 6.8% (inactive) | 4.9% (inactive) | 86.1% | -51% (inactive) | 121% | -0.378 (inactive) | 3.5e-05 (inactive) | 0.00542 (inactive) | 5.58% (inactive) | 11.7% (inactive)
18 | COc1ccccc1Oc1coc2c(CN3CCN(C)CC3)c(O)ccc2c1=O | 541 | -0.5% (inactive) | -8.8% (inactive) | 107% | -12.9% (inactive) | 89.1% | -0.0185 (active) | 7e-06 (inactive) | 0.00281 (inactive) | 11.8% (inactive) | 34.8% (inactive)
19 | CC(C)n1c(NCc2c[nH]c3ccccc23)nc2ccccc21 | 489 | 1% (inactive) | 20.3% (inactive) | 54.6% | -5.1% (inactive) | 86.6% | -0.511 (inactive) | -4.3e-05 (inactive) | 0.00272 (inactive) | -4.81% (inactive) | -0.81% (inactive)

Source: PubChem BioAssay
